# High-throughput results: PubChem BioAssay, National Center for Advancing Translational Sciences (NCATS)
# Rows were chosen to be rich in hits. Some 0.5% of all compounds tested hit in one or more screens of this group.
# RGS4 inh: human RGS4 inhibition; Transcreener GDP fluorescence polarization, RGS4-accelerated GTP hydrolysis; P49798; 390,000 compounds, 0.039% hits; Potency, µM (top dose mostly 114 µM), without a hit: at the top dose activity change, negative = inhibition, usual class: inhibitors; also: potency is read from the fitted curve at half-maximal effect; % is scaled to controls: 0 for no effect and ±100 for the full control effect; nearly all actives have a fitted effect of over 75% in size
#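 MLSMR compounds (23 nl, pin-transferred) preincubated 10 min at room temperature with a 500nM (2x) first reagent, then RGS4 at 900nM (2x) plus Transcreener GDP mix added; fluorescence polarization (620/688 nm) read before and after 90 min at 30 °C.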
# TRPML1 blocker: blocks the human TRPML1 channel; Q9GZU1; TRPML1-inducible cells, Ca2+ dye fluorescence, FDSS; active compounds read low; inhibition of EC80 agonist-evoked calcium signal; activity change, negative = inhibition, % (concentration not given with the values); 390,000 compounds, 0.02% hits; in the data active = activity change below about -50%; inconclusive = between about -30% and that limit;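 also: stimulus is agonist 54-4 at its EC80 concentration; % is scaled to controls: 0 for no effect and ±100 for the full control effect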
#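 Calcium fluorescence in TRPML1-DL cells induced overnight with Tet: a 110 s read after compound pin addition, then a 110 s antagonist read after challenge with 54-4 at 4 uM final (EC80).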
# TRPV1 agonist: activates the human vanilloid receptor TRPV1. AID 540275. activation, % at 8.33 µM. 320,000 compounds, 0.19% hits. TRPV1-expressing cells, Fluo-8 calcium influx, agonist mode. Q8NER1; in the data active = activation above about 80%; inconclusive = between about 30% and that limit; also: 0% is about no effect
# Target sequence (Q8NER1 whole entry, looked up): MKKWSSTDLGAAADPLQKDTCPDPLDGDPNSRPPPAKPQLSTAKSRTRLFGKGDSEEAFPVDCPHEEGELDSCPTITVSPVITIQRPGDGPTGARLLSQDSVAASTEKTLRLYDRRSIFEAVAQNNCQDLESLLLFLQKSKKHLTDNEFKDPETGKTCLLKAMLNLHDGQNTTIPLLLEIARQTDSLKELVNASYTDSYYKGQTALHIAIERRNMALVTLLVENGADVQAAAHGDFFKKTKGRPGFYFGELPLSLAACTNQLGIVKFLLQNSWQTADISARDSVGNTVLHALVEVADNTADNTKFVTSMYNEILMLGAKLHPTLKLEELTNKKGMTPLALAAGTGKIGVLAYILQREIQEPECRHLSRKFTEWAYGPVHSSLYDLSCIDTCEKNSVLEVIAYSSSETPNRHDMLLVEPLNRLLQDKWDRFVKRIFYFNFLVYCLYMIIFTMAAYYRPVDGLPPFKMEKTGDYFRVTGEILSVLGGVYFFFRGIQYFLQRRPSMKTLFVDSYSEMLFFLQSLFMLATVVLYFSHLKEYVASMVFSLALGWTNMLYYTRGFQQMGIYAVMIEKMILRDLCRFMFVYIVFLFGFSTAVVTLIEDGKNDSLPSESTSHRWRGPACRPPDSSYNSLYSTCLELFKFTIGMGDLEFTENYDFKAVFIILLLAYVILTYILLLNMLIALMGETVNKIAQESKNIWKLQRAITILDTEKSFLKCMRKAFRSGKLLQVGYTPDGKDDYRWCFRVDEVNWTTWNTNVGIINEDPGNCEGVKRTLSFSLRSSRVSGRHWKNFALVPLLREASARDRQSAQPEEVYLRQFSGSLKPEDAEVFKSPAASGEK
#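 Fluo-8 calcium influx in TRPV1-expressing cells, kinetic read (ex 480/em 520 nm). Compound added and read 3 min for agonist activity, followed by capsaicin at EC20 final and 2 min further read for enhancement.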
# TRPV1 potentiator: enhances activation of the human vanilloid receptor TRPV1. 320,000 compounds, 0.02% hits. Q8NER1. TRPV1-expressing cells, Fluo-8 calcium influx, capsaicin EC20 potentiation. potentiation, % at 8.33 µM; in the data active = potentiation above about 80%; inconclusive = between about 30% and that limit; also: 0% is about no effect
#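 Cells expressing TRPV1 were dye-loaded with Fluo-8 and read kinetically: 10 s baseline, 3 min after compound (agonist portion), then 2 min after EC20 capsaicin (allosteric enhancer portion). Calcium-bound dye fluorescence at 480/520 nm.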
# TRPML1 agonist: activates the human TRPML1 channel | Q9GZU1 | TRPML1-expressing cells, Ca2+ dye fluorescence, FDSS | activation, % (test concentration not listed) | 410,000 compounds, 0.12% hits | AID 624414; in the data active = activation above about 50%; inconclusive = mostly about 30% to 49%; also: 0% is about no effect
#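 Calcium fluorescence on an FDSS kinetic reader gave the read-out. Tet-induced TRPML1-DL cells were plated overnight, dye-loaded (Ca8 with quencher, 45-90 min, room temperature, dark), then read 110 s after compound addition, and again 110 s after 4uM final 54-4 (EC80).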
# AT treatment: candidate therapy for ataxia-telangiectasia. 320,000 compounds, 0.19% hits. F2112 A-T fibroblasts, KAP-1 phosphorylation AlphaLISA; neocarzinostatin DNA damage 30 min before lysis. Potency, µM (doses to about 57.5 µM), inactives show at the top dose activation, most hits filed as activators; also: potency is read from the fitted curve at half-maximal effect; % of control where 0% means no effect; nearly all actives have a fitted effect of over 45% in size
#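 ATM-like activity read as KAP-1 phosphorylation via AlphaLISA donor/acceptor antibody pairs after lysis and 6 hr at 25C. Cells were ATM-null patient fibroblasts (F2112, hTERT), dosed 60 min, then exposed to the DSB inducer NCS for 30 min.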
# Numbers without * were called inactive; ? = inconclusive; . = no result given; ! = not confirmed by another sample; [ ] = dose if it differs, or a comment. Unless noted, calls follow the shape of the dose curve; as a rule, active = well fitted curve in the direction sought with a large enough effect; inconclusive = small, poorly fitted or top-dose-only effect, or another doubt; inactive = no such curve, though single readings can be large; an effect the other way counts as inactive or inconclusive.
SMILES,RGS4 inh,TRPML1 blocker,TRPV1 agonist,TRPV1 potentiator,TRPML1 agonist,AT treatment
CC(=O)OC[C@]12CC[C@H]3[C@@](C)(CC[C@H]4C(C)(C)CCC[C@]34C)[C@@H]1C[C@@H](C1=CC(=O)O[C@@H]1OC(C)=O)O2,.,.,.,.,.,-1%
CCOc1ccccc1C(=O)Nc1cc(-c2ccc(C)cc2)no1,-18%,-4,.,.,0,.
CCN1/C(=C/C(C)=O)Sc2ccc(OC)cc21,?,19,-2,-10,-1,-1%
COc1ccc(C(=O)Nc2cc3c4c(c2)CC(=O)N4CCC3)cc1,-17%,?,1,-15,55*,11%
CCc1ccc(NC(=O)c2onc(C)c2Cl)cc1,8%,-4,89*,-6,2,1%
O=C(Nc1cccc(Br)c1)N1CCN2CCCCC2C1 (stereo unspecified),-16%,-1,.,.,0,.
CC(SCC(=O)Nc1ccccc1)c1nc2ccccc2c(=O)[nH]1 (stereo unspecified),-26%,1,-3,-14,0,3%
COc1cccc(/C=C/C(=O)OCC(=O)Nc2cc(S(=O)(=O)N3CCOCC3)ccc2C)c1,-26%,16,5,11,1,-8%
COc1cccc(NC(=O)Nc2ccncc2)c1,-13%[11.4 µM],12,?,-2,4,8%
CC(C)CC(c1nnnn1C(C)C)N1CCN(c2cccc(Cl)c2)CC1 (stereo unspecified),1%[11.4 µM],-18,1,13,84*,5%
CCC(C)c1ccc(NC(=O)N2CCOCC2)cc1 (stereo unspecified),-12%,-17,93*,-24,0,-1%
CCCCn1c(SCC(=O)N2CCCC2)nc2cc(S(N)(=O)=O)ccc21,15%,9,-1,-8,0,4%
CCN(CC)C(=O)C1CCCN(Cc2ccccc2F)C1 (stereo unspecified),8%,-3,-1,-15,-1,11%
CC1(C)CCC2=C(O1)c1ccccc1C(=O)C2=O,15µM*,.,.,.,-1,.
Oc1ccc(NCc2ccc(OCc3ccccc3)cc2)cc1,?,-20,22,-22,1,40µM*
CN(C)c1cccc2c(S(=O)(=O)N3CCCC3)cccc12,-13%,20,?,-25,2,20µM*
CC(=O)Nc1ccc(NC(=O)CSc2nnnn2-c2ccc(F)cc2)cc1,-28%,5,-4,?,-1,3.2µM*
O=C(Nc1ccc(F)cc1)/C(Cl)=C/c1ccccc1,-13%,27,83*,-1,2,-6%
CCOC(=O)c1cc(-c2ccc(F)cc2)n(CC(=O)N2CCCC2)c1C,-14%[11.4 µM],-3,4,5,-1,-6%
COCCCN1C(=O)c2ccc(C(=O)OCC(=O)N(C)c3ccccc3)cc2C1=O,-6%,25,0,1,0,5%
CC(C)(C)S(=O)(=O)c1cnc(-c2ccc(Cl)cc2)nc1N,15%,-17,.,.,74*,1%
O=C(Nc1ccccc1Cl)c1sc2cccc(Cl)c2c1Cl,-4%,1,.,.,1,.
O=C1NC(=O)C(c2ccccc2)(c2ccccc2)N1S(=O)(=O)c1ccccc1,.,-10,.,.,0,.
NC(=O)c1sc2nc3c(cc2c1N)CCCCCC3,-31%,5,.,.,2,-2%
Cc1ccc(Nc2ncnc3c2oc2ccccc23)cc1,8%,-6,93*,-6,2,7%
SMILES,RGS4 inh,TRPML1 blocker,TRPV1 agonist,TRPV1 potentiator,TRPML1 agonist,AT treatment
N#CC1=C(N)OC2=C(CC/C2=C\c2ccccc2)C1c1ccccc1 (stereo unspecified),-18%[11.4 µM],-8,3,-7,55*,24%
CCOC(=O)/C(=C\C=C1/Sc2cc(OCC)c(OCC)cc2N1CC)C(C)=O,-3%,9,?,-14,89*,-4%
COC(=O)C1=C(C)N(C)C(=S)NC1c1ccc(OC)cc1OC (stereo unspecified),2%,-10,-2,8,1,5%
CCN(CC)c1ccc2cc(C=O)c(=O)oc2c1,3%,-22,?,-3,113*,.
O=C(NNC(=S)Nc1ccccc1)c1cccc(Br)c1,-43%,6,7,15,4,.
NS(=O)(=O)c1ccc(CCN2C(=O)/C(=C\c3ccc(Cl)cc3)SC2=S)cc1,2%,13,0,-10,0,-1%
CCOC(=O)N1CCC(N2C(=O)c3ccccc3C2Nc2ccc3c(c2)OCCO3)CC1 (stereo unspecified),-5%,18,-2,-8,1,4%
COc1ccc(C(=O)c2sc(Nc3cccc(OC)c3)c(C(=O)Nc3cccc(C)c3C)c2N)cc1,-27%,-20,2,1,61*,-4%
Cc1ccc(CNC(=O)C2CC(c3cccc(F)c3)=NO2)cc1 (stereo unspecified),9%,-13,?,-24,-1,25µM*
O=C(Nc1ccc(F)cc1F)c1ccc(-n2cccn2)nc1,3%,12,?,-29,-1,-4%
O=C(CSc1ccc2ccccc2c1)N1CCN(c2ccc(O)cc2)CC1,-6%,-8,20,10,0,25µM*
FC(F)Oc1ccc(-n2cc(-c3ccc(Cl)cc3)[n+]3c2CCCCC3)cc1,-4%,19,-1,?,0,14µM*
N=c1c[n+](N2CCOCC2)[n-]o1,19µM*!,29,1,21,1,-8%
O=C(/C=C/c1ccco1)NCC1COc2ccccc2O1 (stereo unspecified),?,4,0,-13,1,25µM*
COc1ccc(OC)c(/C=N/NC(=O)CCCC(=O)Nc2cccc(Br)c2)c1,-33%,14,15,9,2,-5%
